Test [1] can be described thus: small molecules captured by biotinylated probe aFSTL3 – biochemical, small-molecule microarray, fluorescence 635/667, stem cell growth factor project, primary screen (AID 1064).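 Further: measures binding of the biotinylated anti-FSTL3 antibody to printed compounds.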 The note with it: higher = more signal.
Test [2] is described as follows: binders from COS7 lysate, DM2A8 probe, primary screen, torsin A project, cell lysate, small-molecule microarray, fluorescence 635/667 (AID 1065). The settings on record: higher = more signal, COS7 lysate expressing mutant human TOR1A.
Test [3] can be described thus: small molecules captured by biotinylated probe aFGF2 – biochemical, small-molecule microarray, fluorescence 635/667, stem cell growth factor project, primary screen (AID 1067).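 Further: measures binding of biotinylated aFGF2 protein to printed compounds on slides; z-score merges feature fluorescence and signal-to-noise across triplicate slides.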 The settings on record: higher = more signal.
Test [4] is described as follows: small molecules captured by biotinylated probe aFGF10 – biochemical, small-molecule microarray, fluorescence 635/667, stem cell growth factor project, primary screen (AID 1071).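 Further: score merges 667 nm spot intensity and signal to noise from triplicate slides.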 The settings on record: higher = more signal.
In test [5] the target is Neurogenic locus notch homolog protein 2 (Homo sapiens) (UniProt Q04721). The experiment in a line: small molecules binding Notch2 protein – biochemical, small-molecule microarray, 635 nm fluorescence, stem cell growth factors, primary screen (AID 1073). The note with it: higher = more signal.
In test [6] the target is Pro-neuregulin-1, membrane-bound isoform (Homo sapiens) (UniProt Q02297). The experiment in a line: small molecules binding neuregulin-1 protein – biochemical, small-molecule microarray, fluorescence 635/667, psychiatric disease protein project, primary screen (AID 1075).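 Further: score combines 667 nm spot fluorescence with signal to noise.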 The settings on record: NRG1 binding, 635 nm fluorescence, higher = more signal.
Sequence of Pro-neuregulin-1, membrane-bound isoform (Homo sapiens) (Q02297 whole entry, looked up, the tested form may be a part, canonical isoform): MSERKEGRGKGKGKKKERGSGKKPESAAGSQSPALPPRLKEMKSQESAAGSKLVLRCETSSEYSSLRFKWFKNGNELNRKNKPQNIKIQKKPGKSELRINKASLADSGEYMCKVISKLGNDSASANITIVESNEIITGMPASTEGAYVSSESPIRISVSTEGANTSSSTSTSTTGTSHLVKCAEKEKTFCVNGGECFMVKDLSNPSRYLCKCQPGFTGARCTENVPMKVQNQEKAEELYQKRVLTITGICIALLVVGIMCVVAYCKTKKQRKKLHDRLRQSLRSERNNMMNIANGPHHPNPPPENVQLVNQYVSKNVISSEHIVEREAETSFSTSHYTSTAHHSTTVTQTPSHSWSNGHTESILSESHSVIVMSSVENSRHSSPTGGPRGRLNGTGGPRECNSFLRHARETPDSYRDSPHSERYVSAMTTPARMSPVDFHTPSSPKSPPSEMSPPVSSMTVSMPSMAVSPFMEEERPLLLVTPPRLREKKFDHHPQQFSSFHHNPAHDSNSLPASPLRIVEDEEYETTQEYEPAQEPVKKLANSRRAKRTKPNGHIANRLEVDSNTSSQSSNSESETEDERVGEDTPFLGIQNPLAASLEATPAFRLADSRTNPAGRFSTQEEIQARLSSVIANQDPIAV
In test [7] the test system is Neuregulin-1 EGF-like domain. Briefly: small molecules binding NRG1 EGF domain – biochemical, small-molecule microarray, 635 nm fluorescence, primary screen (AID 1081).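 Further: binding of the protein to compounds printed on small-molecule microarray slides.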 The note with it: higher = more signal.
The nature of test [8]: FRG1 expression reporter modulators in myotubes – cell-based, C2C12 myotubes, firefly/Renilla luciferase, luminescence, FRG1 inhibition for FSHD, primary screen (AID 1084). The settings on record: FRG1 promoter luciferase, higher = more signal, called active from +8 up or from −8 down.
Test [9] in a line: small molecules captured by biotinylated probe aFST – biochemical, small-molecule microarray, fluorescence 635/667, stem cell growth factor project, primary screen (AID 1086).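 Further: score merges 667 nm fluorescence with signal-to-noise of each printed compound spot.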 The settings on record: higher = more signal.
A short description of test [10]: binders of probe aHhip on microarray, primary screen, stem cell growth factor project, biochemical, small-molecule microarray, fluorescence 635/667 (AID 1087).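 Further: score merges spot fluorescence at 667nm with spot signal to noise ratio.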 The note with it: higher = more signal.
The subject of test [11] is PRMT1 (protein arginine N-methyltransferase 1). The experiment in a line: small molecules binding arginine methyltransferase PRMT1 – biochemical, small-molecule microarray, 635 nm fluorescence, primary screen (AID 1088).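 Further: binding of Prmt1 protein to compounds spotted on small-molecule microarray slides.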 The note with it: higher = more signal.
Test [12] can be described thus: growth effects on S. cerevisiae YJM789 – YJM789 clinical isolate, OD600, 24 h, basal, primary screen (AID 1089).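 Further: growth of clinical yeast isolate S. cerevisiae YJM 789 seeded 1000 cells per well; test concentration not given here.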 The settings on record: higher = more signal, called active from +8 up or from −8 down.
A short description of test [13]: S. pombe growth modifiers, basal conditions – strain 972, OD600, 24 h, no modulator, primary screen (AID 1090).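 Further: basal condition with compound alone and no growth modifier present; test concentration not given here.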 The settings on record: S. pombe 972 growth, higher = more signal, called active from +8 up or from −8 down.
A short description of test [14]: budding yeast growth modifiers under rapamycin – strain BY4716, OD600, 96 h, primary screen (AID 1091). Further: test concentration not given here. The settings on record: S. cerevisiae BY4716 + rapamycin, higher = more signal, called active from +8 up or from −8 down.
Test [15] addresses Torsin-1A-interacting protein 2 (Homo sapiens) (UniProt Q8NFQ8). The experiment in a line: small molecules binding lysate-expressed LULL1 – cell lysate, human LULL1 lysate, 635/667 nm fluorescence, primary screen (AID 1092).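 Further: score merges per-feature 667 nm fluorescence with signal-to-noise.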 The note with it: small-molecule microarray, hLULL1 lysate binding, 635 nm fluorescence; higher = more signal.
Test [16] in a line: optical density change of DRC41 E. coli – strain DRC41, OD650, 24 h, E. coli filamentation project, primary screen (AID 1093).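 Further: MC1000 strain lacking acrAB efflux and sulA so SOS filamentation is blocked; test concentration not given here.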 The settings on record: E. coli DRC41 growth, higher = more signal, called active from +8 up or from −8 down.
Test [17] is described as follows: probe aLefty2 binding to arrayed compounds – biochemical, biotinylated probe, 635/667 nm fluorescence, primary screen (AID 1094).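 Further: score merges spot fluorescence near 667 nm with spot signal-to-noise ratio.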 The settings on record: small-molecule microarray, higher = more signal.
Test [18] deals with Noggin (protein binding on small-molecule microarray). The experiment in a line: small molecules binding Noggin protein – biochemical, 635/667 nm fluorescence, primary screen (AID 1095).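 Further: score merges 667 nm feature fluorescence with signal to noise over triplicate slides.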 The settings on record: 635 nm fluorescence, higher = more signal.
Test [19] deals with Neurogenic locus notch homolog protein 3 (Homo sapiens) (UniProt Q9UM47). Briefly: small molecules binding NOTCH3 protein – biochemical, 635/667 nm fluorescence, primary screen (AID 1096). The settings on record: small-molecule microarray, 635 nm fluorescence, higher = more signal.
Sequence of Neurogenic locus notch homolog protein 3 (Homo sapiens) (Q9UM47 whole entry, looked up): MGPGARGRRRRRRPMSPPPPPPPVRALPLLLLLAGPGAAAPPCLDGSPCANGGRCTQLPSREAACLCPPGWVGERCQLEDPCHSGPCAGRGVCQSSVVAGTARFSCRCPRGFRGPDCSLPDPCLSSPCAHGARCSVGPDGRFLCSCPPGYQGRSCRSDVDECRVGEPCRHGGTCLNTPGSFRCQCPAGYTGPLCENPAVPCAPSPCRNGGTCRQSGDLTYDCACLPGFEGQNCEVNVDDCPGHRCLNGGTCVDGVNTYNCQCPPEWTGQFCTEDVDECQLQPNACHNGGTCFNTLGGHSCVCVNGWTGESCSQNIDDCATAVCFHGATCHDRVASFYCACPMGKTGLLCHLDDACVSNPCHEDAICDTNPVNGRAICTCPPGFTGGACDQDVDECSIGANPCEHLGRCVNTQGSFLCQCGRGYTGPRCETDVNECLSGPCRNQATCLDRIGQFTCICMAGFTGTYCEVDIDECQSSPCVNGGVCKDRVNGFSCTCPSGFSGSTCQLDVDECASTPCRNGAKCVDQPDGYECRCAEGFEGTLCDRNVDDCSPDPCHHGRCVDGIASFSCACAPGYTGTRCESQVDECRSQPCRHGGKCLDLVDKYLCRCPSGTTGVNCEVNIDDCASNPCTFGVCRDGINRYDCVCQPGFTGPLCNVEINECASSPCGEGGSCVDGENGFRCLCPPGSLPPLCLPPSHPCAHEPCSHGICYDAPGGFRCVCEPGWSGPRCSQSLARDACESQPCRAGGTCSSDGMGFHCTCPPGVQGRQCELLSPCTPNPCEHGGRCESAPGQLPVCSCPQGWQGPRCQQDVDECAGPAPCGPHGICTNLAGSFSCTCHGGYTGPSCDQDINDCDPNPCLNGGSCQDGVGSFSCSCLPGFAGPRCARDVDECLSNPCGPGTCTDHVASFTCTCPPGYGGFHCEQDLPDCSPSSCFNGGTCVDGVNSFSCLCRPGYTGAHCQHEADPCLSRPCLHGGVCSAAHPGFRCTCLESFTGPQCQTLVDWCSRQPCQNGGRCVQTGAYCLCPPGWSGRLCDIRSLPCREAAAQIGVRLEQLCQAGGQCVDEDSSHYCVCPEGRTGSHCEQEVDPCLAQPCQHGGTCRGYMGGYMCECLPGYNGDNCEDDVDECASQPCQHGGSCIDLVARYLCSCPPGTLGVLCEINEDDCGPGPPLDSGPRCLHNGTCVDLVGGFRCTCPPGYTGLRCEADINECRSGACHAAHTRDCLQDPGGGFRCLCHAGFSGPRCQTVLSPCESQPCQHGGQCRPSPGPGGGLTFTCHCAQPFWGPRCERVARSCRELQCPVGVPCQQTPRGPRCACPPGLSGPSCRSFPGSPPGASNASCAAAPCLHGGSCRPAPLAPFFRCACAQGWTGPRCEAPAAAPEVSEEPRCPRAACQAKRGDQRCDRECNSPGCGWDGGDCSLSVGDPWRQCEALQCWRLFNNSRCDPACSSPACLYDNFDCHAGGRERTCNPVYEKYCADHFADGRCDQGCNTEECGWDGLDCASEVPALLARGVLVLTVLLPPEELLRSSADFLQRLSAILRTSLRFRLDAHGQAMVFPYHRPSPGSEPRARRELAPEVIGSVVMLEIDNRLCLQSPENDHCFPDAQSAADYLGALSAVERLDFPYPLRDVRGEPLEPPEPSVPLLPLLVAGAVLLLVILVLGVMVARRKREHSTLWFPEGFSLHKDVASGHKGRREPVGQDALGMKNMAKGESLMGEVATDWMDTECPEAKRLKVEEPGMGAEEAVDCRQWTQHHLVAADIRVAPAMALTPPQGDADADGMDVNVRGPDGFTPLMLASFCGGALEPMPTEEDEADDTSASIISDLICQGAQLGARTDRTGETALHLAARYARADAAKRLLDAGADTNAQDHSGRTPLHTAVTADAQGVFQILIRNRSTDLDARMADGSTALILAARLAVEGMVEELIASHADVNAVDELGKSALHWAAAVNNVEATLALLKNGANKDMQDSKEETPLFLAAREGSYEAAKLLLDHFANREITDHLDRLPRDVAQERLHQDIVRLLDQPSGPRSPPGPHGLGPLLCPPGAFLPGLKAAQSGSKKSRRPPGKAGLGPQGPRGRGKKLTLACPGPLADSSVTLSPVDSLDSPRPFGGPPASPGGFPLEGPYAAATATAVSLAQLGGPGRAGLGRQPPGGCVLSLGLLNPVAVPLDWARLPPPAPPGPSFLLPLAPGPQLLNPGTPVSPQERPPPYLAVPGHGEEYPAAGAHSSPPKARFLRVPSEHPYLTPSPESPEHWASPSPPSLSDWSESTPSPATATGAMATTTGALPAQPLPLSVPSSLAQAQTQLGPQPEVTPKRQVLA
Test [20] is described as follows: probe aEGFR binding to arrayed compounds – biochemical, biotinylated probe, 635/667 nm fluorescence, primary screen (AID 1097).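 Further: probe is a biotinylated anti-EGFR antibody binding compounds printed on slides; score combines fluorescence near 667 nm and signal to noise of each spot.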 The settings on record: small-molecule microarray, higher = more signal.

Structures are written as SMILES. Calls of active or inactive are those of the source.

Sequence of Torsin-1A-interacting protein 2 (Homo sapiens) (Q8NFQ8 whole entry, looked up): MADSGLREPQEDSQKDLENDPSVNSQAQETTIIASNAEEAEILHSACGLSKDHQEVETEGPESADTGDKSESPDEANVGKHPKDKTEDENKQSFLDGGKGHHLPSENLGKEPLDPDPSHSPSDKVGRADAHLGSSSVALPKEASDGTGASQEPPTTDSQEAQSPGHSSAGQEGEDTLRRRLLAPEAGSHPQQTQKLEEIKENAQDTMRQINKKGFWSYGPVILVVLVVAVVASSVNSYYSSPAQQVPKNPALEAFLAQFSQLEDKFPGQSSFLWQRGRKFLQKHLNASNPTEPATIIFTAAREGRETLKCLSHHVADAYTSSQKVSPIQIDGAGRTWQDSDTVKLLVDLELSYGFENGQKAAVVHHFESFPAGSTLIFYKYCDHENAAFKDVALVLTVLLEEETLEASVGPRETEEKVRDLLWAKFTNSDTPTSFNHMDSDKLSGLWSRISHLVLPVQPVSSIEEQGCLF

In the case of `COC(=O)Cn1c(C(=O)N(C)C)cc2c1C[C@H]1CN(C(=O)c3ccccc3)[C@@](Cc3ccc(OC)cc3)(C(=O)OC)[C@@H]21`, the composite z-score is 0.2 in test [1]; -0.195 in test [2]; 0.347 in [3]; 1.25 in test [4]; 1.19 in [5]; 2.13 in test [6]. Moreover, the composite z-score in test [7] was found to be 1.18; in test [9] it was 0.513; in test [10], 0.0053; in test [11], 0.995; in test [15] it was 3.7; in [17] it was 0.134. Besides, the composite z-score in test [18] was 0.471; in [19] it was 1.11; in test [20], -0.0476. Besides, the z-score was 0.296 (inactive) in [8]; 0.211 (inactive) in [12]; 0.833 (inactive) in test [13]; 0.493 (inactive) in test [14]; -0.692 (inactive) in test [16].
`COCCOC(=O)N1C(=O)[C@@]2(c3cc(C#CCCO)ccc31)[C@H](C(=O)N1CCc3cc(OC)c(OC)cc3C1)[C@H]1C(=O)O[C@H](c3ccccc3)[C@H](c3ccccc3)N1[C@@H]2c1ccccc1OCCO`: the composite z-score is -0.327 in test [1]; 0.255 in test [2]; -0.0336 in test [3]; 1 in [4]; 1.47 in [5]; 0.317 in test [6]. Further, the composite z-score is 1.19 in test [7]; 0.0205 in test [9]; -0.111 in test [10]; 1.55 in test [11]; 2.81 in [15]; -0.0159 in test [17]. Further, the composite z-score in test [18] is 1.81; in test [19], 1.1; in [20] it was -0.0564. The z-score in test [8] is -0.742 (inactive); in test [12], 2.65 (inactive); in test [13], 1.65 (inactive); in test [14], 3.88 (inactive); in test [16] it was 0.156 (inactive).
Regarding `CCOC(=O)C[C@H]1[C@H](OC(=O)Cc2ccc3c(c2)OCO3)[C@@H](NC(=O)c2ccccc2)c2cc(OCCCO)ccc2N1C(=O)Cc1ccc(OC)cc1`, the composite z-score is -0.483 in [1]; 0.147 in test [2]; -0.0038 in test [3]; 0.306 in [4]; 0.523 in [5]; 0.726 in test [6]. Further, the composite z-score in [7] was 0.049; in [9], -0.249; in test [10], -0.261; in test [11], 0.498; in test [15], 0.837; in test [17] it was -0.0915. The composite z-score in test [18] is 0.0752; in test [19], 0.206; in test [20] it was -0.0978. Also, the z-score was -2.56 (inactive) in test [8]; -2.62 (inactive) in test [12]; -0.91 (inactive) in test [13]; -0.602 (inactive) in test [14]; -0.429 (inactive) in test [16].
For `CCCC[C@H]1OB(O)C[C@H]2C1=C(COC)C[C@H]1C(=O)C=CC(=O)[C@H]12`, the composite z-score in test [1] is -0.54; in test [2] it was 0.007; in test [3] it was -0.0582; in [4], 0.183; in [5], 0.861; in test [6] it was -0.279. Further, the composite z-score is -0.0265 in test [7]; 0.534 in [9]; 0.206 in test [10]; 1.42 in [11]; 0.117 in test [15]; -0.0798 in test [17]. In addition, the composite z-score in test [18] was 0.747; in test [19], 0.936; in [20] it was -0.071. For the same molecule, the z-score is 0.254 (inactive) in test [8]; 0.275 (inactive) in test [12]; -1.56 (inactive) in [13]; -0.293 (inactive) in [14]; 0.898 (inactive) in test [16].
On to `CC(=O)c1ccc(C(O)C2C=CC3C(=O)NC(=O)C3N2Nc2ccc(Cl)cc2Cl)cc1` (stereo not given), for which the composite z-score turned out to be 0.863 in [1]; 0.37 in test [2]; 0.045 in test [3]; 0.606 in test [4]; 1.01 in test [5]; 1.72 in test [6]. Besides, the composite z-score is 0.669 in test [7]; 0.462 in test [9]; -0.106 in [10]; -0.002 in test [11]; 3 in test [15]; 0.0277 in [17]. In addition, the composite z-score in test [18] was -0.742; in [19], 0.424; in test [20], -0.0828. In addition, the z-score is 1.12 (inactive) in test [8]; 0.727 (inactive) in [12]; 0.973 (inactive) in test [13]; 1.14 (inactive) in test [14]; -1.08 (inactive) in test [16].

The values are drawn from PubChem BioAssay.
